Laboratory results taken from PubChem BioAssay (NCI).
This is part of a sample that, as a whole, favours compounds with a hit. Of some 79,000 tested, about 15% had one in any assay. Values without a mark were called inactive. The source made the active and inactive calls. Cut-off read from the data, not from the text of the source: active = growth inhibition above about 70%; inactive = the rest.

Assay: NCI Yeast Anticancer Drug Screen. Data for the wt2 strain (AID 169);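 note: 0% = growth of vehicle-treated yeast cultures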
Settings: S. cerevisiae wt2 strain growth inhibition, active compounds read high
Description: Growth inhibition of yeast strains with defined genetic alterations is measured as a screen for potential anti-cancer activity. Selected strains with alterations in DNA damage repair or cell cycle control were exposed to compounds and growth inhibition was measured relative to vehicle treated controls. The strain used in this assay is wt2

SMILES | growth inhibition (at 1.2 µM) [%] | growth inhibition (at 3.7 µM) [%] | growth inhibition (at 11.0 µM) | growth inhibition (at 33.0 µM) | growth inhibition (at 100.0 µM)
CCS(=O)(=O)Nc1ccc(Nc2c3ccccc3nc3ccccc23)c(OC)c1 | -47 | -47 | -42% | -1% | 56%
CC(C)OC(=O)NNc1cccc(Cl)c1 | 1 | 13 | 80% (active) | 97% (active) | 98% (active)
CC1CCC(C2=CSC3CCCCC3N2)CC1 (stereo not given) | -8 | -3 | -4% | 19% | 74% (active)
CCOC(=O)/C(=C\c1ccc(F)cc1)C(C)=O | -35 | -17 | 62% | 95% (active) | 98% (active)
CCCNCC(=O)O[C@]1(CC)C(=O)OCc2c1cc1n(c2=O)Cc2cc3ccccc3nc2-1 | -22 | -32 | -19% | 37% | 82% (active)
O=C1C(=O)c2cccc([N+](=O)[O-])c2-c2ccccc21 | 30 | 47 | 66% | 99% (active) | 98% (active)
O=C(C#Cc1ccccc1)Nc1ccccc1 | -9 | -4 | 19% | 90% (active) | 99% (active)
COC(=O)C(=O)c1c(-c2ccc(Cl)c(Cl)c2)[nH]c2[nH]n(-c3ccccc3)c(=O)c2c1=O | 0 | 5 | 44% | 57% | 56%
